# About 83,000 compounds went through this panel and 20% of them were active in at least one assay; those are over-represented in the sample as a whole.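 Method: cells in 96-well plates; compound added at one concentration; 48 h incubation; percent growth measured; values under 10 scored active.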 A number with no mark means an inactive call. Activity calls are given as the source filed them.
# Key:
# Test in all cases: NCI-60 one-dose screen, 48 h (100 = growth as untreated, 0 = no growth, -100 = all killed)
# [1] = system: SR leukemia; conditions: 10 µM unless noted
# [2] = system: RPMI-8226 leukemia; conditions: 10 µM unless noted
# [3] = system: OVCAR-8 ovarian; conditions: 10 µM unless noted
# [4] = system: OVCAR-5 ovarian; conditions: 10 µM unless noted
# [5] = system: OVCAR-4 ovarian; conditions: 10 µM unless noted
# [6] = system: SK-OV-3 ovarian; conditions: 10 µM unless noted
# [7] = system: IGROV1 ovarian; conditions: 10 µM unless noted
# [8] = system: OVCAR-3 ovarian; conditions: 10 µM unless noted
# [9] = system: NCI/ADR-RES ovarian; conditions: 10 µM unless noted
# [10] = system: T-47D breast; conditions: 10 µM unless noted
# [11] = system: BT-549 breast; conditions: 10 µM unless noted
# [12] = system: MDA-MB-435 melanoma; conditions: 10 µM unless noted
# [13] = system: SW-620 colon; conditions: 10 µM unless noted
# [14] = system: MCF7 breast; conditions: 10 µM unless noted
# [15] = system: HCT-116 colon; conditions: 10 µM unless noted
# [16] = system: HCC-2998 colon; conditions: 10 µM unless noted
# [17] = system: KM12 colon; conditions: 10 µM unless noted
# [18] = system: HS 578T breast; conditions: 10 µM
SMILES,growth [1],growth [2],growth [3],growth [4],growth [5],growth [6],growth [7],growth [8],growth [9],growth [10],growth [11],growth [12],growth [13],growth [14],growth [15],growth [16],growth [17],growth [18]
Oc1ccc(Nc2ncnc3c2sc2ncccc23)cc1,7.62% (active),31.9%,7.28% (active),65%,84.3%,30.3%,52.3%,55.8%,15.6%,51%,47.3%,36.5%,44.1%,18.8%,27.5%,69.4%,50.6%,
CCOP(=O)(O)OP(=O)(O)OCC,91.2%,95.8%,119%,96.9%,105%,97.3%,97.3%,105%,105%,92.5%,102%,110%,103%,94.1%,,104%,103%,
COc1ccc(-c2nc3ccc(Cc4ccc5nc(-c6ccc(OC)cc6)[nH]c5c4)cc3[nH]2)cc1,38.8%,18.5%,15.1%,91.2%,11.4%,97.3%,-16.9% (active),-21.9% (active),,20.8%,,35.3%,31.2%,-13.5% (active),39.4%,35.8%,49.1%,73.1%
COc1ccc(C2C3=C(COC3=O)N(CCO)c3cc(OC)c(OC)cc32)cc1 (centres undefined),93.1%,96.1%,108%,104%,105%,106%,119%,109%,105%,91.3%,100%,112%,101%,103%,103%,,106%,
COc1cc2nccc(Oc3ccc(NC(=O)C4(C(=O)Nc5c(F)cc(F)cc5F)CC4)cc3)c2cc1Oc1ccc(N)cn1,58.5%,50.1%,69.7%,70%,28.4%,81.3%,28.1%,75.3%,82.3%,29%,74.2%,3.8% (active),40.3%,31.7%,56.6%,81.5%,15.5%,
Cc1cc(C)c2c(n1)sc1c(Nc3ccc(OCc4ccccc4)cc3)ncnc12,95.5%,95.1%,104%,109%,107%,106%,97.5%,100%,100%,95.7%,102%,107%,101%,93.2%,103%,96.1%,94.2%,
COc1ccc(C2CC(c3ccc(Nc4ccnc5cc(Cl)ccc45)cc3)=NN2c2ccccc2)cc1 (centres undefined),81%,70.5%,95.4%,86.2%,163%,108%,113%,111%,,,99.8%,80.3%,96.3%,81.9%,72.4%,101%,94.2%,105%
COCCOCCOCc1n(Cc2ccc3ccccc3n2)c2ccccc2[n+]1Cc1ccc2ccccc2c1,-37.1% (active),-30.3% (active),9.25% (active),14.7%,9.99% (active),-6.91% (active),-9.44% (active),1.01% (active),98.9%,4.77% (active),-9.56% (active),-21.9% (active),12.4%,4.87% (active),7.79% (active),12.8%,-41.5% (active),
CC(C)OC(=O)c1ccc([N+](=O)[O-])cc1,102%,98.5%,108%,112%,111%,107%,119%,117%,104%,108%,113%,125%,109%,117%,110%,113%,113%,
